From PubChem BioAssay (NCI)
Compounds without any hit were thinned out: in the full panel of roughly 79,000, 15% have a hit. Unmarked numbers belong to inactive results. Cut-off read from the data, not from the text of the source: active = growth inhibition above about 70%; inactive = the rest.

test: NCI Yeast Anticancer Drug Screen. Data for the mec2-1 strain (AID 157); details: S. cerevisiae mec2-1 strain, stronger effect = higher value; at 50.0 µM unless noted
How it was run: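 Growth inhibition is read against vehicle-treated controls after compound exposure of the mec2-1 yeast strain, which is defective in DNA damage repair or cell cycle control.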

Row | Structure (SMILES) | growth inhibition [%]
1 | Cc1n[nH]c(=O)n1/N=C/c1ccncc1 | 6.95
2 | O=C1CSC(c2c[nH]c3ccccc23)N1c1ccc(Cl)cc1 (stereo not given) | -25.5
3 | O=C1OC(=O)c2c1nc1ccccc1c2-c1ccccc1 | -3.9
4 | CC(=O)OC1CC(n2cc(F)c(=O)[nH]c2=O)OC1CO (stereo not given) | 12.2
5 | CC(=O)Nc1snc(C)c1[N+](=O)[O-] | -0.1
6 | Cc1onc(-c2ccccc2)c1C(C)(O)c1ccccc1 (stereo not given) | 11.2
7 | Clc1ccc(-c2cn3c(nc4ccccc43)c(-c3ccccc3)n2)cc1 | 1.4
8 | CCOC(=O)C1Oc2ccc([N+](=O)[O-])cc2C1(C)O (stereo not given) | 0.75
9 | O=c1[nH]c2cc(Cl)ccc2nc1/C(=N\O)C(O)c1ccc([N+](=O)[O-])cc1 (stereo not given) | 14.2
10 | CC(C)OC(=O)C(O)c1ccccc1 (stereo not given) | -17.1
11 | CSc1ccc2nncc(SC)c2c1 | 7.05
12 | CCN(CC)C/C(C)=C(/c1ccccc1)c1ccccc1S(N)(=O)=O | 4.15
13 | COC(=O)C(=O)c1c(C(=O)OC)nc2nnc(N)n2c1-c1cccc([N+](=O)[O-])c1 | -4.35
14 | CC(=O)c1ccc(N=CC2CCCCC2=O)cc1 (stereo not given) | 2.7
15 | Cc1c(Cl)cccc1NC(=O)COc1ccc(Cl)cc1 | 9.4
